From the supplement of paper PMC6992640
Where a name gives a salt, the structure may show the parent alone. ± gives the standard deviation of the averaged measurements.

Experiments:
Experiment in all cases: cell viability (% of vehicle); higher = less cytotoxic
Conditions in all cases: 10 µM; 72 h
HCI01 = test system: HCI01 (cells of a triple-negative basal-like breast cancer xenograft)
HCI03 = test system: HCI03 (cells of an ER-positive luminal breast cancer xenograft)
HCI09 = test system: HCI09 (cells of a triple-negative luminal androgen receptor type breast cancer xenograft)
HCI11 = test system: HCI11 (cells of an ER-positive luminal breast cancer xenograft)
HCI13 = test system: HCI13 (cells of an ER-positive luminal breast cancer xenograft)
HCI16 = test system: HCI16 (cells of a triple-negative basal-like breast cancer xenograft)
UCD52 = test system: UCD52 (cells of a triple-negative basal-like breast cancer xenograft)
WHIM2 = test system: WHIM2 (cells of a triple-negative basal-like breast cancer xenograft)
WHIM30 = test system: WHIM30 (cells of a triple-negative basal-like breast cancer xenograft)
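Further: PDX cells carrying CMV promoter-driven luciferase, viability read as total photon flux per second by IVIS imaging following D-luciferin, vehicle control 0.1% DMSO.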

SMILES | cell viability (HCI01) | cell viability (HCI03) | cell viability (HCI09) | cell viability (HCI11) | cell viability (HCI13) | cell viability (HCI16) | cell viability (UCD52) | cell viability (WHIM2) | cell viability (WHIM30)
CC(C)NCC(O)c1ccc(O)c(O)c1.Cl (stereo not drawn) [Isoprenaline HCl] | 95.7 ± 15 | 108 | 87.2 ± 13 | 90.3 | 76.2 ± 2 | 122 | 91.9 ± 9.1 | 77.2 ± 5.8 | 113 ± 7.1
Cc1c(N(C)C)c(=O)n(-c2ccccc2)n1C [Amidopyrine] | 99.1 ± 16 | 118 | 94.5 ± 19 | 93.2 | 76.33 ± 0.62 | 97.5 | 97.8 ± 7.1 | 117 ± 37 | 122 ± 8.5
Cc1ccnc(NS(=O)(=O)c2ccc(N)cc2)n1 [Sulfamerazine] | 100 ± 36 | 131 | 88.41 ± 0.75 | 84.2 | 103 ± 8.7 | 111 | 86.8 ± 8.5 | 75.2 ± 10 | 99.5 ± 6
CC(C)NCC(O)COc1cccc2ccccc12.Cl (stereo not drawn) [Propranolol HCl] | 109.73 ± 0.067 | 104 | 100 ± 15 | 84.5 | 97.8 ± 24 | 96.6 | 83.3 ± 4.4 | 83.3 ± 16 | 108 ± 7.8
Cc1cccc(Nc2ccncc2S(=O)(=O)NC(=O)NC(C)C)c1 [Torsemide] | 84.3 ± 43 | 140 | 95.4 ± 16 | 93.5 | 120 ± 21 | 127 | 106 ± 1.8 | 106 ± 1.5 | 171 ± 13
CC(CN1c2ccccc2Sc2ccccc21)N(C)C (stereo not drawn) [Promethazine HCl] | 106 ± 15 | 90 | 75.8 ± 5.4 | 92.9 | 96.1 ± 3.6 | 107 | 73.3 ± 6.1 | 85 ± 17 | 114 ± 7.7
CCN(Cc1ccncc1)C(=O)C(CO)c1ccccc1 (stereo not drawn) [Tropicamide] | 112 ± 15 | 136 | 106 ± 11 | 101 | 136 ± 23 | 110 | 74.6 ± 14 | 91.4 ± 14 | 98.61 ± 0.95
CCn1cc(C(=O)O)c(=O)c2cc(F)c(N3CCNCC3)cc21 [Norfloxacin] | 104 ± 11 | 143 | 116 ± 27 | 101 | 163 ± 52 | 166 | 130 ± 8.1 | 80.5 ± 17 | 160 ± 12
Cl.NC(N)=NC(N)=NCCc1ccccc1 [Phenformin HCl] | 117 ± 7.8 | 114 | 53.2 ± 5.3 | 110 | 58.8 ± 5.4 | 94.6 | 78.7 ± 3.6 | 95.4 ± 15 | 90.3 ± 11
CCCCN1CCCCC1C(=O)Nc1c(C)cccc1C.Cl (stereo not drawn) [Levobupivacaine HCl] | 109 ± 22 | 101 | 117 ± 29 | 106 | 121 ± 14 | 141 | 107 ± 4.1 | 96.2 ± 3 | 163 ± 5.2
Cc1c(O)cccc1C(=O)NC(CSc1ccccc1)C(O)CN1CC2CCCCC2CC1C(=O)NC(C)(C)C (stereo not drawn) [Nelfinavir] | 117 ± 39 | 93.4 | 52.9 ± 40 | 97.2 | 89.3 ± 0.59 | 101 | 68.7 ± 4 | 89.2 ± 16 | 61.5 ± 6.5
CN(C)CCc1c[nH]c2ccc(CS(=O)(=O)N3CCCC3)cc12.O=C(O)CC(O)C(=O)O [Almotriptan Malate] | 105 ± 5 | 132 | 103 ± 6 | 86.5 | 84.8 ± 7.8 | 144 | 87.7 ± 4.3 | 90.6 ± 0.17 | 134 ± 8
Cl.NCCc1ccc(O)c(O)c1 [Dopamine HCl] | 112 ± 25 | 103 | 113 ± 37 | 84.4 | 59 ± 2.7 | 125 | 93.6 ± 0.5 | 56 ± 2.1 | 128 ± 6.4
CCn1cc(C(=O)O)c(=O)c2cc(F)c(N3CCN(C)CC3)cc21.CS(=O)(=O)O [Pefloxacin Mesylate] | 92.2 ± 33 | 137 | 105.3 ± 0.55 | 103 | 160 ± 5.2 | 153 | 113 ± 2.6 | 80.5 ± 16 | 144 ± 11
CC(CN1CC(=O)NC(=O)C1)N1CC(=O)NC(=O)C1.Cl (stereo not drawn) [Dexrazoxane HCl (ICRF-187, ADR-529)] | 64.8 ± 50 | 134 | 107 ± 3.7 | 97.9 | 96.3 ± 1.9 | 84.2 | 96.1 ± 14 | 70.2 ± 19 | 114 ± 1.9
CC(C)C(=O)Nc1ccc([N+](=O)[O-])c(C(F)(F)F)c1 [Flutamide] | 136 ± 7.3 | 139 | 71.8 ± 8 | 125 | 97.9 ± 8.4 | 78.4 | 78.9 ± 5.1 | 112 ± 33 | 116 ± 6.6
O=C([O-])Cc1ccccc1Nc1c(Cl)cccc1Cl.[Na+] [Diclofenac Sodium] | 94.9 ± 18 | 120 | 81.3 ± 5.4 | 73.9 | 105 ± 26 | 111 | 73.6 ± 8.9 | 90.2 ± 14 | 81.348 ± 0.07
Nc1ccc(C(=O)[O-])c(O)c1.O.O.[Na+] [Sodium 4-Aminosalicylate] | 138 ± 21 | 157 | 108 ± 20 | 95.3 | 96.8 ± 13 | 143 | 77.7 ± 16 | 87.9 ± 20 | 92.3 ± 1.1
CC(=O)Nc1ncc([N+](=O)[O-])s1 [Nithiamide] | 112 ± 16 | 159 | 106 ± 6.2 | 105 | 67.5 ± 5.2 | 133 | 109 ± 6.1 | 117 ± 13 | 91.3 ± 2
FC(F)(F)c1ccc(C=Cc2nc(COc3ccc(CCCCn4ccnn4)cc3)co2)cc1 [Mubritinib (TAK 165)] | 111 ± 4 | 89.9 | 26.1 ± 3.1 | 62.2 | 65.54 ± 0.49 | 124 | 56.43 ± 0.074 | 120 ± 31 | 63.1 ± 6.1
CC(C)OC(=O)C(C(=O)OC(C)C)=C1SC=CS1 [Malotilate] | 108 ± 12 | 84.3 | 90.2 ± 13 | 90.9 | 89.8 ± 3.1 | 75.5 | 89.5 ± 2.4 | 75.6 ± 17 | 97.9 ± 4
OCC1OC(Oc2ccc(O)cc2)C(O)C(O)C1O (stereo not drawn) [Arbutin] | 107 ± 28 | 127 | 100 ± 16 | 89.2 | 96.6 ± 4.9 | 131 | 103 ± 1.1 | 81.9 ± 9 | 84.3 ± 7.3
